# Measurements reported in ChEMBL document CHEMBL3988442, “University of Dundee, Small-Polar-MMV Screening Library” (2021).
# Among all 53,000 compounds or so, about 900 (1.7%) showed an effect of 50% or more. Only a selection was taken, and strong results are over-represented in it overall.
# Test system: Mycobacterium tuberculosis
# Test: Cornell - Phenotypic assay to identify agents that inhibit growth of Mycobacterium tuberculosis
# Type: functional
# Parameters: scale not given: direction of the effect not stated beside the values
# Conditions: 10 mM as filed; unlikely as a test dose
row,SMILES,Percent Effect [%]
1,COCCCN(CCOC)C(=O)Nc1ccc(C)cc1C,-5.189
2,CCS(=O)(=O)NCC(=O)NC(c1cc(C)sc1C)C(C)C (configuration not stated),24.3
3,CN1C(=O)C2(CC(=O)Nc3[nH]ncc32)c2cc(F)ccc21 (configuration not stated),1.042
4,Nc1ncc(-c2ccc(Cl)cc2)c(C2CCCNC2)n1 (configuration not stated),-8.441
5,COc1ccccc1OCCN(C)c1cc(C)nc(N)n1,-1.717
6,COc1ccc(CNC(=O)NC(C)(C(=O)O)c2ccco2)cc1F (configuration not stated),-25.47
7,CCNc1ncc(C(=O)NCc2ccc(F)c(C(F)(F)F)c2)cn1,-33.7
8,Cc1ccc(F)cc1S(=O)(=O)Nc1cnc(N2CCCC2)nc1,13.98
9,Cl.Nc1cccnc1N1CCCCCC1,72.92
10,CC(C)c1noc(C[S+]([O-])CC(=O)Nc2ccc(F)c(F)c2)n1 (configuration not stated),60.65
11,O=C(NCC(O)c1ccoc1)Nc1c(F)cccc1F (configuration not stated),6.365
12,COc1cccc(CNCc2ccc(F)cc2Cl)c1O,52.17
13,CNC(=O)CN1CCN(C(=O)Nc2ccc(Cl)cc2F)CC1,-7.252
14,Cc1csc2nc3n(c(=O)c12)CCN(Cc1c[nH]cn1)CC3.Cl,-9.915
15,Nc1ncc2c(n1)CN(C1CCCC1)C2=O,100.2
16,COCCNC1(c2ccc(Cl)cc2)CCOCC1,-43.32
17,CN(CC(=O)NC1(C)CCS(=O)(=O)C1)Cc1ccc(Br)cc1 (configuration not stated),-6.576
18,O=C(Cn1ccc2c(Cl)cccc21)Nc1nc[nH]n1,5.076
19,O=C(O)C(F)(F)F.c1cc(-c2ccc3c(c2)CCC32CCN(c3nncs3)CC2)ccn1,20.52
20,OCCNc1nc(NCCc2ccccc2)nc2nccnc12,11.82
21,CCc1nc(CNC2CCN(c3ccc(OC)cc3)CC2)cs1,27.61
22,CC(C)CN1C(=O)CC(N2CCN(c3ccc(F)cc3)CC2)C1=O (configuration not stated),12.43
23,Cc1cnn(CCCNCc2csc(COc3ccccc3)n2)c1,86.59

row,SMILES,Percent Effect [%]
1,CN(C)C[C@@H]1C[C@@H]2CN(C(=O)Cc3cccs3)CC[C@@H]2N1C,-13.85
2,Cc1cccc(CN(Cc2ccccn2)Cc2ncc(C(C)(C)C)o2)c1,69.04
3,Cc1csc(CN2CC[C@H]3C[C@@H](c4nnc(C)[nH]4)O[C@@H]3C2)n1,-4.039
4,COC(=O)N1CCC(Nc2ccc(Cl)c(C#N)n2)C1 (configuration not stated),21.5
5,Cc1cc(F)ccc1N1CCC(N2C[C@@H](C)[C@@](C)(O)C2)CC1,57.75
6,CCN1CCc2cc(-c3cncn3CCNC3CCS(=O)(=O)C3)ccc21.Cl (configuration not stated),12.29
7,OC(CN1CCC(c2ccn[nH]2)CC1)c1ccccc1F (configuration not stated),11.88
8,CC1c2ncc(COCC3CC3)n2CCN1C(=O)c1ccnn1C (configuration not stated),18.95
9,CC(=O)N1CCC(c2nccnc2CNC(=O)c2cc[nH]n2)CC1,-11.98
10,Cc1cc(C(C)(O)CNC(=O)C2(C)CCCC2)c(C)o1 (configuration not stated),32.83
11,CCCc1nc(N2CCC(C)CC2)c2c(n1)c(C)nn2CC,17.45
12,Cn1cc(CN2CCc3nc4ccccc4c(=O)n3CC2)cn1,52.34
13,O=C(NCC1CC1)C1CCC2(CCN(C(=O)c3ccoc3)CC2)O1 (configuration not stated),-8.481
14,CCn1ncc(-c2cc(C(F)(F)F)nc(N3CCC(N)CC3)n2)c1C,50.19
15,Cl.O=C(NCCn1nc(C2CCNC2)c2cccnc21)c1ccccc1 (configuration not stated),-53.35
16,CC(C)CCC(=O)N(C)CC(=O)Nc1ccc(Br)cn1,-12.94
17,O=C1CC(N2CCN(c3ccc(F)cc3)CC2)C(=O)N1Cc1cccs1 (configuration not stated),42.8
18,CCOC(=O)N1CCNC(c2cccs2)C1 (configuration not stated),-4.593
19,Cc1cc(F)ccc1N1CCCC(NC2CCSCC2)C1=O (configuration not stated),-0.6719
20,COCC1N(C(=O)Nc2ccccc2)[C@H]2CC[C@]1(O)CC2 (some centres not stated),-35.59
21,CC(Cn1cncn1)NCc1csc2c1CCCC2 (configuration not stated),6.492
22,Cn1ccc2c(NC(=O)Cn3ncc4c(c3=O)CCCC4)cccc21,50.09
23,FC1(F)CCN(Cc2ccncc2)CC12CCN(c1cccnc1)C2.O=C(O)C(F)(F)F.O=C(O)C(F)(F)F.O=C(O)C(F)(F)F (configuration not stated),6.416

row,SMILES,Percent Effect [%]
1,Cc1cc(NC(=O)C(C)C)n(-c2nc(C)c(C)c(=O)[nH]2)n1,105.9
2,O=C(O)C(F)(F)F.O=C([C@H]1C[C@@H]2CCN(c3cccc(F)c3)C[C@H]2O1)N1CCCC1,12.3
3,CN(C)C(=O)C1(C)CN(Cc2cn(C)c3ccccc23)CCO1 (configuration not stated),34.96
4,CC1CC(=O)c2cc(C(=O)N3CCN(C)CC3)c(=O)[nH]c2C1 (configuration not stated),4.231
5,CC(O)CN1CC(C)(C)CN(C(=O)CCc2ccccc2)CC1=O (configuration not stated),4.925
6,Cc1ccc(C(O)CNCc2c(C(C)C)nn(C)c2N(C)C)cc1 (configuration not stated),104.4
7,Cc1csc2c(C3CCN(CCCOc4ccccc4)CC3)nc(C)n12,35.94
8,COc1ccc(NC2CCCN(Cc3cnc(N(C)C)s3)C2)cc1OC (configuration not stated),55.76
9,Cc1ccc(-c2cc(N)c(=O)n(CC(=O)NC3CCCC3)n2)s1,-35.82
10,CN1CCCC(c2cccc(CCC(N)=O)n2)C1 (configuration not stated),-6.826
11,CN1[C@@H](C(=O)NCC2CC2)C[C@@H]2CN(Cc3ccco3)C[C@@H]21,11.69
12,COCCN1CCC(Cc2cnc(-c3ccccc3C(=O)O)cn2)CC1,-34.65
13,CC(C)C[C@H](N)COc1cccc(F)c1Oc1ccccc1,5.347
14,CCCN(C(=O)c1cnccn1)c1nc2c(s1)CCc1c-2cnn1C,25.49
15,O=C(O)C(F)(F)F.O=C(O)C(F)(F)F.c1nc(CN2CCC3(CC2)COCCN3CC2CC2)c[nH]1,14.15
16,Cc1cc(-c2ccnn2C)nc(C2CCN(S(C)(=O)=O)CC2)n1,31.8
17,Oc1nc(N2CCCC2)nc2c1CCN(Cc1ccsc1)CC2,2.378
18,COc1ccccc1C1(CNc2nnc(C)c(C)c2C#N)CCOCC1,-5.763
19,COc1ccccc1CNC(=O)CN(C)C(C)c1ccncn1 (configuration not stated),1.408
20,COc1ncccc1CN1Cc2nccn2CC(CN2CCCC2)C1 (configuration not stated),6.883
21,COc1cccc(CN2CCC(c3nn(CCN)c4nccnc34)C2)c1 (configuration not stated),-33.21
